From a collection of fitness landscapes (doi:10.1016/j.celrep.2020.107928)
In all, about 81,000 sequences were measured (“one-hybrid fitness for binding NBS DNA”: median about -0.1, highest 2% from about 0.36 on). Only a selection was taken, and the highest values are over-represented in it overall.

B1: Caulobacter ParB omega fusion; a variant is named by its letters at X, in order, B8GW30 (parent)
chain: MESVVVGEPGMSEGRRGLGRGLSALLGEVDAAPAQAPGEQLGGSREAPIEILQRNPDQPRRTFREEDLEDLSNSIREKGVLQPILVRPSPDTAGEYQIVAGERAWRAAQRAGLKTVPIMVRELDDLAVLEIGIIENVQRADLNVLEEALSYKVLMEKFERTQENIAQTIGKSXSHVANXMRLLXLPDEVQSYLVSGELTAXHARAIAAAADPVALAKQIIEGGLSVRETEALARKAPNLSAGKSKGGRPPRVKDTDTQALESDLSSVLGLDVSIDHRGSTGTLTITYATLEQLDDLCNRLTRGI

Variants of: B1
Experiment: one-hybrid fitness for binding NBS DNA (the Noc-binding site; scaled: cognate 1, non-cognate 0); higher = stronger binding
Conditions: with NBS DNA site
In short: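 Fitness is the rescaled log change in variant-to-wild-type read ratio, measured by Illumina sequencing of plasmids before and after bacterial one-hybrid selection. The scale puts cognate at 1 and non-cognate at 0. Selection of Caulobacter ParB libraries, four specificity codons randomised, took place in E. coli USO with a HIS3 reporter, site 19 bp from the promoter, over 48 hours at 37°C on M9-minus-histidine with 0.1 mM IPTG and 5 mM 3-AT.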

Variant	one-hybrid fitness for binding NBS DNA
QKKP	0.26
QKKS	0.662
QKKQ	0.384
QKKG	0.332
QKKD	0.211
QKKI	0.337
FAHG	≤ 0.2
SLHE	≤ 0.2
RHIK	≤ 0.2
GTLP	≤ 0.2
PPRN	≤ 0.2
SIAA	≤ 0.2
YQPS	≤ 0.2
KTAW	≤ 0.2
CMYT	≤ 0.2
DGST	≤ 0.2
AMAP	≤ 0.2
QKRG	0.335
QKQS	0.458
QKRN	0.37
QKNP	≤ 0.2
QKPS	≤ 0.2
QKYS	0.43
QKNS	0.539
QKIS	0.278

Variant	one-hybrid fitness for binding NBS DNA
QKQD	≤ 0.2
QKQP	≤ 0.2
QKDS	0.332
QKYN	≤ 0.2
DCTY	≤ 0.2
IHHC	≤ 0.2
WGKE	≤ 0.2
WAWT	≤ 0.2
MWRS	≤ 0.2
MATS	≤ 0.2
CSVV	≤ 0.2
GFNG	≤ 0.2
GKLD	≤ 0.2
QKHH	0.205
GKLS	≤ 0.2
QKAN	≤ 0.2
QKCH	≤ 0.2
QKCS	0.419
GKLH	0.366
QKHS	0.494
QKHD	≤ 0.2
QKAS	0.498
QKCN	≤ 0.2
QKAP	≤ 0.2
SLNQ	≤ 0.2

Variant	one-hybrid fitness for binding NBS DNA
VERV	≤ 0.2
NEQT	≤ 0.2
RMDV	≤ 0.2
RYAC	≤ 0.2
YPLD	≤ 0.2
IQMR	≤ 0.2
QKLD	≤ 0.2
GWLP	≤ 0.2
QKRH	0.579
QKLS	0.392
QKSP	≤ 0.2
QKRD	0.268
GWLI	0.404
QKSH	0.241
QKLH	0.246
QKSS	0.449
GWLS	≤ 0.2
QKRF	0.258
YTAV	≤ 0.2
HGTI	≤ 0.2
VPLE	≤ 0.2
AYGD	≤ 0.2
RKKE	≤ 0.2
KHKY	≤ 0.2
QKGS	0.465

Variant	one-hybrid fitness for binding NBS DNA
QKRP	0.261
QKRI	0.301
QKGH	0.228
QKDH	0.521
QKGD	≤ 0.2
QKDD	≤ 0.2
QKNH	0.286
QKRS	0.677
MPKT	≤ 0.2
RGWG	≤ 0.2
DTNG	≤ 0.2
IIGR	≤ 0.2
VAWT	≤ 0.2
RYSH	≤ 0.2
RYRS	0.572
RYQS	0.386
RYRN	≤ 0.2
RYSG	≤ 0.2
RYSS	0.437
RYSN	≤ 0.2
RYRD	≤ 0.2
RYSC	≤ 0.2
RYST	0.452
RYQH	≤ 0.2
RYQD	≤ 0.2
